Assay outcomes from PubChem BioAssay.
Mot1-301 SUMO – blocks SUMOylation pathway, rescuing yeast Mot1-301 growth | S. cerevisiae Mot1-301 growth rescue, ATP luminescence, 38.5C; percent above DMSO median, 100 means doubled | growth rescue, % at 18.8 µM | actives 1% (n = 320,000) | AID 2716;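 active = every valid replicate shows activation above 250% relative to neutral control wells; inactive = the rest, any valid replicate at or below 250%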
CHT PAM – human CHT allosteric activation; Q9GZV3; CHT-expressing cells, membrane potential dye, choline EC20; stronger effect = higher value; LV-AA mutant CHT in HEK293 cells; B-score at 10 µM; actives 0.49% (n = 310,000);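 active = initial fluorescence not abnormally high and integrated response B-score, plate-corrected, over 3 SD above library mean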
Target sequence (Q9GZV3 whole entry, looked up): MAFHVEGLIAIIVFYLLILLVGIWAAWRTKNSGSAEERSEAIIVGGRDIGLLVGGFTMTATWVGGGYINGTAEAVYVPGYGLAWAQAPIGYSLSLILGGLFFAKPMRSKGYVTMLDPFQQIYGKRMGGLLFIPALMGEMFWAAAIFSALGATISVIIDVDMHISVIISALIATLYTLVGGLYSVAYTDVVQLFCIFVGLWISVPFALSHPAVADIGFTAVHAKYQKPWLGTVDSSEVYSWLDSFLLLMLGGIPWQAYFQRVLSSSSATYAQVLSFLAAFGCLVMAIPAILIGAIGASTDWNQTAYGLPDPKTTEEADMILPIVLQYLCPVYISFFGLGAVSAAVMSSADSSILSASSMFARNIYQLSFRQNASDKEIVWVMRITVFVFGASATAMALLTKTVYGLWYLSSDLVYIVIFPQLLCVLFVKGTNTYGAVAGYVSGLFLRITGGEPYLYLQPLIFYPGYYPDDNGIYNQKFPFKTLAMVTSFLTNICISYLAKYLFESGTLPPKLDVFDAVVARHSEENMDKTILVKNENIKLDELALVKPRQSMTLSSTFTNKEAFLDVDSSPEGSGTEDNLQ
CHT block – human CHT choline transport inhibition; Q9GZV3; B-score at 10 µM; actives 0.86% (n = 310,000); CHT-expressing cells, membrane potential dye, choline response; stronger effect = lower value; AID 488975;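 active = B-score over 3 SD under the library average, and starting fluorescence ratio not unusually high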;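 also: choline stimulus applied at its EC90 after an EC20 pre-addition; B-score computed on integrated fluorescence ratio after choline addition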
MEKK2 mut-MEK5 – signal of MEK5 binding to mutant human MEKK2 PB1 domain. bead flow cytometry, Alexa488-MEK5 binding to MEKK2 mutant. percent response, % at 10 µM. actives 0.35% (n = 290,000). AID 1530; in the data active = percent response above about 24%, passing the limit was not always enough
MEKK2 WT-MEK5 – raises or lowers MEK5 binding to wildtype human MEKK2 PB1 domain; actives 1.1% (n = 290,000); Q9Y2U5; binding response (% of control), % at 10 µM; AID 1531; bead flow cytometry, Alexa488-MEK5 binding to MEKK2 WT; actives lie on both sides; in the data active = binding response below about 67% or above about 130%
MEKK3 PB1 HTS – MEKK3-MEK5 PB1 interaction, increase or decrease; Q99759; bead-based flow cytometry, Alexa488-MEK5 binding to MEKK3; actives lie on both sides; 0 = blocked by unlabeled MEK5, 100 = vehicle; binding response (% of control), % at 10 µM; actives 1.4% (n = 290,000); AID 1529;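 active = binding response more than 3 SD above or below the average of its plate-row segment, actives on both sides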;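 also: Alexa488 bead fluorescence after subtracting the streptavidin-only scavenger bead signal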
Of the large screens only hits and unclear results are named; the others gave an inactive call. This is a sample that favours compounds with a hit; in the whole collection about 4.1% have one here.

Cc1cc(C)c2c(=O)n(CC(=O)NCCCN3CCOCC3)sc2n1	Mot1-301 SUMO 352.5
COc1ccc(CN(C(=O)c2ccco2)c2ccc(C)c(C)c2)cc1	Mot1-301 SUMO 403
CCOC(=O)c1[nH]cnc1C(=O)N[C@@H](C)c1ccccc1	none (no result: CHT PAM, CHT block, MEKK2 mut-MEK5, MEKK2 WT-MEK5, MEKK3 PB1 HTS)
COC(=O)Cc1[nH]n(-c2nc3ccccc3s2)c(=O)c1C(C)=O	none
CCc1ccc(N(CC)C(=O)c2cn(C)c(=O)c3ccccc23)cc1	none
CN(Cc1cccnc1)C(=O)CCCc1c[nH]c2ccccc12	MEKK2 mut-MEK5 26, MEKK2 WT-MEK5 135
Cn1cc([N+](=O)[O-])c(C(=O)n2cccn2)n1	none
CCN(CC)CCSc1nc2ccccc2c(=S)n1-c1ccccc1	CHT PAM 6.61
CCN1CCN(c2nc3c(c(=O)n(C)c(=O)n3C)n2CCSc2nccc(C)n2)CC1	CHT block -7.5
Fc1ccccc1CSc1nncn1NC/C=C/c1ccccc1	none
C/C(N)=C(/C#N)C(=O)CSc1nnc(Nc2c(C)cccc2C)s1	Mot1-301 SUMO 337
CN1CCN(c2ccccc2NC(=O)c2ccc(-c3cccc([N+](=O)[O-])c3)o2)CC1	none
C#CC(=O)N(c1cccc(OC)c1)C(C(=O)NC1CCCC1)c1cccs1 (centres undefined)	Mot1-301 SUMO 331
CCCN1CCN(C(=O)C2CCN(c3nnc(C)c4c(C)n(-c5ccc(C)cc5)nc34)CC2)CC1	MEKK2 mut-MEK5 134
NC(=O)COC(=O)CC12CC3CC(CC(Br)(C3)C1)C2	none
CC1=C(C)/C(=N\OS(=O)(=O)c2ccc(C)cc2)C=CC1=O	none
O=S(=O)(/N=C(/c1ccccc1)N1CCOCC1)c1ccc(F)cc1	none
Cc1nc(Cl)c(C(=O)NCCc2ccccc2)c(C)c1[N+](=O)[O-]	none
CCN1CCN(CCNC(=O)c2ccc(/C=C3\Sc4ccccc4N(Cc4ccccc4F)C3=O)cc2)CC1	none
OC(COc1ccc(CNCCc2ccc(C(F)(F)F)cc2)cc1)CN1CCCCC1 (centres undefined)	MEKK2 WT-MEK5 150
O=C(CSc1ccc2nnc(CCNC(=O)c3ccccc3)n2n1)NCc1ccco1	none
COc1ccc(CNC(=O)[C@@H](C)NC(=O)C2CCN(C(=O)[C@@H](N)CCSC)CC2)cc1	Mot1-301 SUMO 612
CCCN1CCN(C(=O)CCn2c(=O)c3cccn3c3cccnc32)CC1	none
CCOC(=O)c1[nH]c(C(=O)O)c(CCN(CC)CC)c1C	none
CCc1ccc(NC(=O)CN2C(=O)C(=O)N(Cc3ccccc3)C2=O)cc1	none
Cc1c(Cl)ccc2c(C(=O)Nc3cc(C(C)(C)C)on3)cc(-c3ccccn3)nc12	none
CC(C)(C)c1ccc(C(=O)NCCNC(=O)c2ccco2)cc1	none
O=C(Cc1ccccc1)Nc1ccc(Cl)cn1	none
CCN(CC)c1ccc(/C=N/N=C(N)N)c(O)c1	MEKK2 mut-MEK5 113 (no result: MEKK2 WT-MEK5)
N#Cc1c2ccc(OCC(N)=O)cc2n2ccccc12	Mot1-301 SUMO 371
C/C=C/c1ccc(OCC(=O)Nc2cc(S(=O)(=O)N3CCOCC3)ccc2N2CCCC2)c(OC)c1	none (no result: Mot1-301 SUMO, MEKK2 mut-MEK5, MEKK2 WT-MEK5, MEKK3 PB1 HTS)
CCc1ccc(/C=C2/SC(=S)N(CCCC(=O)Nc3ccccc3C(=O)O)C2=O)cc1	CHT block -7.5
O=C(CSc1c(Cl)cccc1Cl)NC1CCCc2ccccc21 (centres undefined)	Mot1-301 SUMO 349.2
CCC1CCCCN1CCCNC(=O)CS(=O)(=O)Cc1nc(-c2cccc(OC)c2)oc1C (centres undefined)	MEKK2 WT-MEK5 140
COC(=O)c1ccc(NC(=O)CN2CCN(CC#N)CC2)cc1	none
CCCNC(=O)c1ccccc1NC(=O)c1ccc(CSc2ccccc2)cc1	Mot1-301 SUMO 358
CCOc1ccc(Nc2nc(N)nc(CCl)n2)cc1	none
COc1cccc(C2/C(=C(/O)c3ccc(C)cc3)C(=O)C(=O)N2Cc2ccco2)c1 (centres undefined)	none
O=C(CSc1nnnn1C1CCCCC1)NCCc1ccccc1	none
Cc1ccc(NC(=S)N2CCN(C(=O)c3ccccc3)CC2)c(C)c1	Mot1-301 SUMO 440
CC(=O)Nc1ccc(S(=O)(=O)NCC2CCC(C(=O)N3CCCCC3)CC2)cc1 (centres undefined)	none
Cc1ccc(NC(=S)N2CCN(c3ccccn3)CC2)c(C)c1	Mot1-301 SUMO 325
CC(C)Cc1ccc(CN2CCC(n3nccc3NC(=O)C3CCCC3)CC2)cc1	none
O=C(NCCCNC(=O)c1c(Cl)cccc1Cl)c1c(Cl)cccc1Cl	none (no result: MEKK2 mut-MEK5, MEKK2 WT-MEK5, MEKK3 PB1 HTS)
CN(C)CCC(O)c1ccccc1 (centres undefined)	MEKK2 WT-MEK5 -4.0
CC(C)Cn1c(-c2ccc(Cl)cc2)cnc1SCC(=O)N1CCOCC1	Mot1-301 SUMO 306.2
COc1cc2c(=O)n(CCC(=O)NCC3CCCO3)c(=O)n(CC(=O)Nc3ccc(F)cc3)c2cc1OC (centres undefined)	Mot1-301 SUMO 283.5
CC(=O)N1c2ccc(S(=O)(=O)N(C)C3CCCCC3)cc2CC1C (centres undefined)	none
CCc1cc2c3c(c1)C1(C(=O)N3C(C)(C)CC2C)C(C#N)=C(N)N2C(=C1C#N)Nc1ccccc12 (centres undefined)	Mot1-301 SUMO 608
O=C(CN1CCC(C(=O)c2ccc3c(c2)OCCO3)CC1)NCc1ccc(F)cc1	none
CN(C)S(=O)(=O)c1ccc(C(=O)Oc2cc(=O)[nH]c3ccccc23)cc1	Mot1-301 SUMO 465
COc1ccc(-c2oc3c(OC)c(OC)c(OC)c(O)c3c(=O)c2OC)cc1OC	Mot1-301 SUMO active
COc1ccc(-n2c(SCC(=O)Nc3cccc4ccccc34)nc(O)cc2=O)cc1	Mot1-301 SUMO 320
CCNC(=O)CC1SC(=Nc2ccc(C)cc2)N(CC)C1=O (centres undefined)	none
O=C(CCNC(=O)c1ccc([N+](=O)[O-])cc1)Nc1cccc(S(=O)(=O)N2CCOCC2)c1	none (no result: CHT PAM, CHT block, MEKK2 mut-MEK5, MEKK2 WT-MEK5, MEKK3 PB1 HTS)
O=C(COc1ccc(Cl)cc1)N(Cc1ccc(F)cc1)C1CCS(=O)(=O)C1 (centres undefined)	none
